# Laboratory results taken from PubChem BioAssay (NCATS).
# Inconclusive results are not listed. Entries that show only a call come without a potency. Activity calls are given as the source filed them. The call rests on the fitted dose curve; in most records, active means well fitted inhibition curve with a large enough effect; inconclusive means small, poorly fitted or top-dose-only effect; inactive means flat fitted curve, though single readings scatter.
# Molecular target: Calcium and integrin-binding protein 1 (Homo sapiens) (UniProt Q99828)
# Experiment: Primary qHTS for Identification of Calcium Integrin Binding Protein 1 (CIB1) Competitor (AID 1508620);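 further: GST tagged CIB1 binding a fluorescein labelled alphaIIb integrin peptide tracer; top concentration of the series differs between compounds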
# Conditions: CIB1-GST / FITC-alphaIIb peptide fluorescence polarization; series mostly up to 114 µM
# In short: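 CIB1-GST (1 uM final) and compound incubated 15 min at room temperature before adding FITC-alphaIIb peptide tracer (100 nM final). Competition for binding read by fluorescence polarization (ex 480, em 540) after another 15 min at room temperature.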
# Calcium and integrin-binding protein 1 (Homo sapiens), sequence (Q99828 whole entry, looked up): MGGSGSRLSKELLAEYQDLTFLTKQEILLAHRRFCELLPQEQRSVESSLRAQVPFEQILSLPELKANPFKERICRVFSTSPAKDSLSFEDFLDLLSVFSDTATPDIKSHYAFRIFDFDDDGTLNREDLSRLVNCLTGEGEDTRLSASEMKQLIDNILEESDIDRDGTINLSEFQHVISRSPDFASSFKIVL
row,SMILES,Potency
1,COc1ccc(C2=Nn3c(nnc3-c3cc(OC)ccc3OC)SC2)c(OC)c1,inactive
2,O=S(=O)(c1ccc2c(c1)OCCCO2)N1CCN(S(=O)(=O)c2c(F)cccc2F)CC1,inactive
3,O=S(=O)(c1ccc2c(c1)OCCO2)N1CCN(S(=O)(=O)c2ccc3c(c2)OCCO3)CC1,inactive
4,COc1ccccc1-c1no[n+]([O-])c1C#N,inactive
5,COc1ccc(CN(Cc2ccccc2)C(=O)c2ccccc2O)cc1,inactive
6,CC(=O)NC(c1cc(Cl)c2cccnc2c1O)C(C)C (centres undefined),inactive
7,Cc1ccc(CNc2ccc(N3CCN(C)CC3=O)cc2)cc1,inactive
8,Fc1ccc(Nc2nc(-c3ccncc3)nc3ccccc23)cc1F,inactive
9,O=c1c2ccccc2nc2sc(NCc3ccc([S+](=O)([O-])c4ccccc4)cc3)nn12,inactive
10,Cc1ccc(OCCn2c(CCNC(=O)C3CCN(C(=O)OC(C)(C)C)CC3)nc3ccccc32)cc1,inactive
11,CN(C)c1cccc(-c2ncnc(N3CCC(C(N)=O)CC3)n2)c1,inactive
12,Cc1cc(C(=O)Nc2ccc(NC(=O)Cc3ccc(Cl)c(Cl)c3)cc2)no1,inactive
13,Cn1ccc2cc(-c3csc(N4CCC(C(N)=O)CC4)n3)ccc21,inactive
14,Cc1cc2c(s1)c1cnn(Cc3ccc(C(C)C)cc3)c(=O)c1n2C,inactive
15,CC1=C(C(=O)NC2CCCCC2)C(c2ccccc2Br)N=C(Nc2nc3ccccc3o2)N1 (centres undefined),inactive
16,COc1cc(O)c(C(CC(=O)N2CCCC(c3nc4ccccc4o3)C2)c2ccc3c(c2)OCO3)c(OC)c1 (centres undefined),inactive
17,N#Cc1ccc(C[C@@H](NS(=O)(=O)c2ccc(C(=O)O)cc2)C(=O)O)cc1,inactive
18,Fc1ccc(-c2nnc(CCCCSc3nnc(-c4cccc5ccccc45)o3)o2)cc1,inactive
19,C/C(=C\c1cccc(C(F)(F)F)c1)C1Nc2cccc3cccc(c23)N1,inactive
20,COc1ccc(C2=Nn3c(nnc3-c3ccc(OC)c(OC)c3)SC2)c(OC)c1,inactive

row,SMILES,Potency
1,NC(=O)c1ccc(C[C@H](C(=O)O)N2C(=O)c3ccc(C(=O)O)cc3C2=O)cc1,inactive
2,CN(C)c1ccc2nc(NC(=S)N3CCN(c4cccc(C(F)(F)F)c4)CC3)sc2c1,inactive
3,Fc1cc(Nc2nc(-c3ccncc3)nc3ccccc23)ccc1-c1cccc(OC(F)F)c1,inactive
4,COc1ccc(C2Nc3ccccc3C(=O)N2Cc2ccccc2)cc1COc1ccc(F)cc1 (centres undefined),inactive
5,C[C@@H]1CN(S(=O)(=O)c2ccc3c(c2)OCCO3)CCN1S(=O)(=O)c1c(F)cccc1F,inactive
6,O=C(Cc1ccc2ccccc2c1)Nc1nnc(-c2ccncc2)s1,inactive
7,Cc1cc(C)nc(NC(=S)N2CCN(c3ccccn3)CC2)c1,inactive
8,COc1ccccc1-c1nnc2n1N=C(c1ccc(OC(F)F)c(OCC3CC3)c1)CS2,inactive
9,O=C1CCCC2=C1C(c1ccccc1)N=C(Nc1nc3ccccc3o1)N2 (centres undefined),inactive
10,COc1cc(OC)cc(-c2nnc3n2N=C(c2ccccc2OC)CS3)c1,inactive
11,CN1CCN(c2cccc(CNc3nn4c(=O)c5ccccc5nc4s3)c2)CC1,inactive
12,Cc1ccc(NC(=O)CN2C(=O)N/C(=C\c3cccn3-c3ccc(C(=O)NC#N)cc3)C2=O)cc1,inactive
13,C[C@@](Cc1ccccc1)(C(=O)O)N1C(=O)c2ccc(C(=O)O)cc2C1=O,inactive
14,CC1(C)CC2CC(C)(CN2S(=O)(=O)c2ccc(C(=O)Nc3cccc(S(=O)(=O)N4CCOCC4)c3)cc2)C1 (centres undefined),inactive
15,CC(C)(C)OC(=O)N1CCN(c2cnc(NCc3ccc(-c4ccc(C#N)cc4)o3)nc2)CC1,inactive
16,O=C(c1ccc2c(c1)ncn2-c1cccc(Cl)c1)N1CCCCC1,inactive
17,Cc1cc2c(s1)c1cnn(Cc3cc(Cl)ccc3F)c(=O)c1n2C,inactive
18,N#Cc1nc(Nc2ccccc2)nc(NC2CCCC2)n1,inactive
19,Cc1nc(CNc2ncnc3ccc(-c4sc(C)nc4C)cc23)cs1,inactive
